In PubChem BioAssay AID1347145 (National Center for Advancing Translational Sciences (NCATS), 2019):
Records with an inconclusive call do not appear. Activity calls are given as the source filed them. Calls come from the whole dose curve; as a rule, active = well fitted inhibition curve with a large enough effect; inconclusive = small, poorly fitted or top-dose-only effect; inactive = no such curve, though single readings can be large or run the other way.

What follows are compounds tested against N-terminal Xaa-Pro-Lys N-methyltransferase 1 (Homo sapiens) (UniProt Q9BV86) (assay: qHTS Assay for Inhibitors of N-terminal methyltransferase 1 (NTMT1): MTaseGlo Assay Confirmatory Screen, Round 1). Conditions: Recombinant NTMT1, MTase-Glo SAH luminescence; series mostly up to 57.1 µM.
In short: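 Luminescence from MTase-Glo conversion of SAH to ATP measured activity after a 30 min RT reaction with 1 µM SPKRIA substrate, 100 µM SAM and 125 nM enzyme. Normalization used no-enzyme and DMSO controls, followed by Hill fitting.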

N-terminal Xaa-Pro-Lys N-methyltransferase 1 (Homo sapiens), sequence (Q9BV86 whole entry, looked up): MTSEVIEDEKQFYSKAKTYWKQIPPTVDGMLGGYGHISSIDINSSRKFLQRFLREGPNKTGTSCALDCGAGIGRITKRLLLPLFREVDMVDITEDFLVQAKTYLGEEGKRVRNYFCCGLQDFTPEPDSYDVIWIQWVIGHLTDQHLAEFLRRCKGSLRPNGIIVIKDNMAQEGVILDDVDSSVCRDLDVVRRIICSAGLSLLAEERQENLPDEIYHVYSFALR

Potency, inactive:
Nc1ncnc2c1ncn2[C@@H]1O[C@H](COP(=O)(O)OP(=O)(O)OC[C@H]2OC(O)[C@H](O)[C@@H]2O)[C@@H](O)[C@H]1O (some centres not stated)
CNc1nc2c(N)ncnc2n1[C@@H]1O[C@@H]2COP(=O)(O)O[C@H]2[C@H]1O
Nc1ncnc2c1ncn2[C@@H]1O[C@H](CO)C(O)[C@H]1O (some centres not stated)
COC(=O)c1ccc2c(c1)nc(NC(=O)c1ccccc1)n2CCCc1ccccc1
OC[C@H]1O[C@@H](n2cnc3c(N[C@H]4C[C@H]5CC[C@@H]4C5)ncnc32)[C@H](O)[C@@H]1O
OCC1OC(n2cnc3c(NO)ncnc32)C(O)C1O (configuration not stated)
Cc1cc2nc3c(=O)[nH]c(=O)nc-3n(C[C@H](O)[C@H](O)[C@H](O)COP(=O)(O)OP(=O)(O)OC[C@H]3O[C@@H](n4cnc5c(N)ncnc54)[C@H](O)[C@H]3O)c2cc1C
CCN(CC)c1nc(NC2CCN(C)CC2)c2cc(OC)c(OC)cc2n1
CCCc1cc(C)[nH]c(=O)c1CNC(=O)c1cc(-c2ccc(N3CCN(C(C)C)CC3)nc2)cc2c1cnn2C(C)C
Nc1nc(F)nc2c1ncn2[C@@H]1O[C@H](CO)[C@@H](O)[C@@H]1O
COc1cc2c(NC3CCN(C(C)C)CC3)nc(N3CCCN(C(C)C)CC3)nc2cc1OCCCN1CCCCC1
COc1cc2nc(N3CCCN(C)CC3)nc(NC(C)C)c2cc1OC
COc1cc2c(NC3CCN(C(C)C)CC3)nc(N3CCC(F)(F)CC3)nc2cc1OCCCN1CCCC1
O=S(=O)(O)c1ccc(Nc2ncnc3c2ncn3[C@@H]2O[C@H](CO)[C@@H](O)[C@H]2O)cc1
COc1cc2nc(N(C)C)nc(NC3CC3)c2cc1OC
Nc1ncnc2c1ncn2C1CC(O)C(CO)O1 (configuration not stated)
OC[C@H]1O[C@H](n2cnc3c(N[C@H]4CCC[C@@H]4O)ncnc32)[C@H](O)[C@@H]1O
COc1cc2nc(N3CCN(C)CC3)nc(NC3CC3)c2cc1OC
COc1cc2nc(N3CCN(C)CC3)nc(NC(C)C)c2cc1OC
CCC(CC)n1ccc2c(C(=O)NCc3c(C)cc(C)[nH]c3=O)cc(C#N)cc21
CCN(c1cc(-c2ccc(CN3CCOCC3)cc2)cc(C(=O)NCc2c(C)cc(C)[nH]c2=O)c1C)C1CCOCC1
COc1cc2nc(Nc3ccccc3)nc(NC3CC3)c2cc1OC
COc1cc2c(NC3CCN(C)CC3)nc(N3CCCN(C)CC3)nc2cc1OCCCCCN(C)C
COc1cc2nc(N3CCCN(C)CC3)nc(NC3CCCCC3)c2cc1OC
COc1cc2c(NC3CCN(C(C)C)CC3)nc(N3CCCN(C)CC3)nc2cc1OCCCN(C)C
C=CCNc1nc(NC2CCN(C)CC2)c2cc(OC)c(OC)cc2n1
Nc1ncnc2c1ncn2[C@@H]1O[C@@H](CO)[C@H](O)[C@H]1O
COc1cc2nc(NCCN(C)C)nc(NC3CC3)c2cc1OC
CNc1ncnc2c1ncn2[C@H]1C[C@H](O)[C@@H](CO)O1
C=C1O[C@@](CO)(n2cnc3c(N)ncnc32)[C@H](O)[C@@H]1O
Nc1ncnc2c1ncn2[C@@H]1O[C@H](CO)[C@@H](O)[C@@H]1O
COCCCCOc1cc2nc(N3CCCN(C)CC3)nc(NC3CCN(C)CC3)c2cc1OC
COc1cc2nc(N3CCOCC3)nc(NC3CCN(C)CC3)c2cc1OC
Nc1ncnc2c1ncn2[C@@H]1O[C@H](CO)[C@@H](O)[C@H]1O
Nc1ncnc2c1ncn2[C@H]1O[C@@H](CO)[C@@H](O)[C@H]1N
Nc1ncnc2c1nc(Cl)n2[C@@H]1O[C@H](CO)[C@@H](O)[C@@H]1O
OC[C@H]1O[C@H](n2cnc3c(NC4CCCC4)nc(Cl)nc32)[C@@H](O)[C@@H]1O
